# Assay results as given in PubChem BioAssay (NCI).
# This is part of a sample that, as a whole, favours compounds with a hit. Of some 83,000 tested, about 20% had one in any assay.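 Assay: single dose, 48 h. Readout: percent growth (0 = no net growth; negative = cell death). Active: <10.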 The source made the active and inactive calls.
# Test system: HL-60(TB) leukemia
# Assay: NCI-60 one-dose screen, 48 h (100 = growth as untreated, 0 = no growth, -100 = all killed)
# Conditions: 10 µM unless noted
row,Structure (SMILES),growth
1,CCCCCCN(CCCCCC)CCC(O)c1ccc2ccccc2c1 (stereo not given),42.4% (inactive)
2,O=C(CCCCCCSc1nc(-c2ccccc2)cc(-c2ccc(Cl)cc2)n1)NO,-37.5% (active)
3,CN(C)c1ccc([C@@H](C(=O)Nc2cccc([N+](=O)[O-])c2)N(C(=O)c2cc3ccccc3[nH]2)c2cccc([N+](=O)[O-])c2)cc1,97.8% (inactive)
4,Cc1cc(N=O)cc(C(C)(C)C)c1O,99.6% (inactive)
5,C=CCNC(=O)Cc1c(-c2ccc(OC)cc2)oc2c(OC)c3c(c(OC)c12)OCO3,102% (inactive)
6,CC1(C)C2CCC1(C)C1(C2)OCCS1 (stereo not given),91.3% (inactive)
7,O=c1c2c(c3ccccc3n1-c1ccccc1)NC(=S)NC2c1ccc(Cl)cc1 (stereo not given),22.1% (inactive)
8,CCCCNC(=O)Oc1ccc(/C(=C(/C)Cc2ccc(OC)cc2)c2ccc(OCCN3CCCCCC3)cc2)cc1,33.9% (inactive)
9,C=C(Cl)COC(=O)C(C)(C)O,103% (inactive)
10,O=C([C@H]1C[C@H]1c1ccc(S(F)(F)(F)(F)F)cc1)N1CCN(c2cc(Cl)ccc2C(F)(F)F)CC1,83.5% (inactive)
11,CN(CCC(=O)c1ccccc1)CCC(=O)c1ccccc1,75.4% (inactive)
12,O=C(/C=C/c1cccnc1)c1ccccc1,89.8% (inactive)
13,Cc1cccc2c(NCCN(C)C)c3cccc(C(=O)NCCN(C)C)c3nc12,-8.73% (active)
14,Clc1ccc2c(c1)-n1cccc1C(c1ccc3ccccc3c1)=NC2,76.9% (inactive)
15,COc1cc(OC)c(/C=C/C(=O)c2ccc(Nc3ncnc4ccccc34)cc2)c(OC)c1,2.85% (active)
16,Cn1c(=O)c(S(=O)(=O)c2ccccc2)cc2ccc3c(cnn3-c3ccc(Cl)cc3)c21,90.2% (inactive)
17,CCC(C)N(CCNc1cc(OC)cc2cccnc12)CC(C)C (stereo not given),73.9% (inactive)
18,Nc1nc(-c2cc3c(cc2Cl)NC(=O)/C3=C/c2ccccc2)cs1,47% (inactive)
19,O=C1c2ccccc2C(=O)c2c([N+](=O)[O-])ccc(Cl)c21,111% (inactive)
20,COc1ccc(C2=NN(C(=O)COc3ccc(Cl)cc3)C(O)(c3cc(F)c(Cl)cc3Cl)C2)cc1 (stereo not given),95% (inactive)

row,Structure (SMILES),growth
1,O=P(O)(O)OCC1OC(n2cnc3c(NCc4ccccc4)ncnc32)C(O)C1O (stereo not given),26.8% (inactive)
2,CN1C(=O)N(C)C2Nn3c(s/c(=C4\C(=O)N(CCc5ccccc5)c5ccccc54)c3=O)=NC21 (stereo not given),56.9% (inactive)
3,O=C1OC2(c3ccccc31)c1ccccc1-c1ccccc12,69.6% (inactive)
4,CCOC(=O)c1c(C)[nH]c2ccc(O)cc12,95.7% (inactive)
5,CC(/C=N/N1C(=O)c2ccccc2C1=O)c1ccccc1 (stereo not given),108% (inactive)
6,O=C1NC(=O)/C(=C\c2ccccc2)C2=C1CCCC2,-33.3% (active)
7,COC(=O)c1ccc2nc(-c3cc4ccccc4n3C)n(CCCCOc3cc4c(cc3OC)C(=O)N3CCC[C@H]3C=N4)c2c1,-36.2% (active)
8,Nc1c(C(=O)c2ccc(Cl)s2)sc2nc3c(cc12)CCCC3,106% (inactive)
9,O=C(c1ccccc1)c1ccccc1-c1ccccc1,-4.58% (active)
10,CN(C)c1ccc2[nH]c3c(C(N)=O)cc(=O)c(=O)c=3oc2c1,-2.19% (active)
11,O=C(CCc1nnc2sc(-c3ccc(Cl)cc3Cl)nn12)c1nc2ncccc2[nH]1,3.13% (active)
12,COc1cc2c3c(c(=O)oc2cc1OS(=O)(=O)c1ccc(C(F)(F)F)cc1)CCCCC3,107% (inactive)
13,COc1cc(/C=C/C(=O)c2ccc(Nc3nc(Nc4ccccc4)nc(Nc4ccc(Cl)cc4)n3)cc2)cc(OC)c1OC,64.5% (inactive)
14,CCN(CC)CCCC(C)Nc1ccnc2c(OC)cccc12 (stereo not given),52.6% (inactive)
15,Oc1cc(Cl)ccc1Cc1ccc(Cl)cc1O,41.4% (inactive)
16,COc1ccc(/C=C/C(=O)c2ccc3cc(OC)c(OC)cc3c2)cc1OC,44.7% (inactive)
17,O=C1Nc2ccccc2/C1=C\c1ccccc1O,75.2% (inactive)
18,CCc1ccc(C2=C/C(=C/c3ccc(Cl)cc3)C(=O)N2CCc2ccc(S(N)(=O)=O)cc2)cc1,-18.9% (active)
19,NC(CO)(CO)c1ccccc1,119% (inactive)
20,O=C1c2c(c(=O)[nH]c3ccccc23)CCN1Cc1ccccc1,118% (inactive)
